Rows were chosen to be rich in hits. Some 7.2% of all compounds tested hit in one or more screens of this group.
FLuc inh = Firefly luciferase inhibition profiling of diverse chemical library using quantitative high-throughput screening | Luciferin 4-monooxygenase (Photinus pyralis), P08659 | purified P. pyralis luciferase, luminescence, biochemical | Potency, µM (titrated, usually from 115 µM), hits mostly inhibitors | hit rate 2.5% among 76,000 | AID 1347043, 2019; also: nearly all actives have a fitted effect of over 65% in size
Target sequence (P08659 whole entry, looked up): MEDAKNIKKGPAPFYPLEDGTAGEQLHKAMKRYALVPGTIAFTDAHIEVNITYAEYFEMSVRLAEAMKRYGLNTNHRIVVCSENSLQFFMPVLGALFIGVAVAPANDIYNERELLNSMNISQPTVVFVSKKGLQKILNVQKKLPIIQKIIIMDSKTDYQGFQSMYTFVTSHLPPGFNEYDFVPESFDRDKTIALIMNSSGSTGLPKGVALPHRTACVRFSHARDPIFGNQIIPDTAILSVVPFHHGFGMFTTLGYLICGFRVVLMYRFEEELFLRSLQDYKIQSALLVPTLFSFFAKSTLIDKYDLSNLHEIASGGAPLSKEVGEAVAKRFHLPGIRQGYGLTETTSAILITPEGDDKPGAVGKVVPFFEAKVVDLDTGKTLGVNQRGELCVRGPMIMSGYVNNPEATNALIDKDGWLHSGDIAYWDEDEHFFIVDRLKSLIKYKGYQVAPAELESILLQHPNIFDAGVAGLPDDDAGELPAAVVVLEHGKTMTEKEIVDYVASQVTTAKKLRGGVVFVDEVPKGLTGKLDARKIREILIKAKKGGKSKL
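Cell-free enzyme assay, 10nM P. pyralis luciferase, luciferin and ATP each at 10uM. Inhibition profiled over a 6-point titration, read as luminescence.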
SNCA viab count = GF-AFC viability counterscreen for inhibitors of alpha-synuclein gene (SNCA) expression; HEK-293-SNCA-luc viability, GF-AFC fluorescence, 24 h; Potency, µM (doses to about 57.1 µM), actives largely listed as cytotoxic; hit rate 0.12% among 150,000; AID 1671193, 2021; also: nearly all actives have a fitted effect of over 30% in size
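Cytotoxicity counterscreen: after 24 h compound treatment of genome-edited SNCA-luciferase HEK-293 cells, live-cell protease substrate GF-AFC read by fluorescence after 30 min; activity scaled between DMSO (0%) and medium-only (-100%), curves Hill-fitted.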
SNCA expr inh = Primary qHTS assay for inhibitors of alpha-synuclein gene (SNCA) expression; hit rate 0.17% among 140,000; Potency, µM (top dose mostly 57.2 µM), actives largely listed as inhibitors; HEK-293 SNCA-luciferase knock-in, luminescence, 24 h; AID 1671194, 2021; also: nearly all actives have a fitted effect of over 45% in size
3T3 cytotox = Cytotoxic Profiling in NIH 3T3 Cell Line of Diverse Libraries Using Quantitative High-Throughput Screening; NIH 3T3 viability, CellTiter-Glo ATP luminescence, 48-72 h; Potency, µM (doses to about 96.7 µM), actives largely listed as inhibitors; hit rate 4.3% among 94,000; AID 1345082, 2018; also: nearly all actives have a fitted effect of over 55% in size
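Cells were seeded at 400 per well, treated with pin-transferred compound, and kept 48 or 72 hr at 37 °C before CellTiter-Glo addition and luminescence imaging of cellular ATP.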
hNpr1 antagonist = Natriuretic polypeptide receptor (hNpr1) antagonism - Primary qHTS | Atrial natriuretic peptide receptor 1 (Homo sapiens), P16066 | HEK293 hNpr1 GloSensor cGMP, ANP-stimulated luminescence | Potency, µM (series often up to 46.3 µM), usual class: inhibitors | hit rate 1.6% among 76,000 | AID 1347048, 2019; calls by dose curve; also: nearly all actives have a fitted effect of over 60% in size
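HEK293 cells stably expressing human Npr1 and cGMP GloSensor pGS-40F, loaded 2 h with 2% GloSensor reagent, given compound 30 min at room temperature. Luminescence read before and 20 min after 0.1 nM hNppA.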
HEK293 tox = Cytotoxic Profiling in HEK 293 Cell Line of Diverse Libraries Using Quantitative High-Throughput Screening; hit rate 6.6% among 94,000; AID 1345083, 2018; Potency, µM (series often up to 115 µM), actives largely listed as inhibitors; HEK 293 viability, ATP luminescence (CellTiter-Glo), 48-72 h; also: nearly all actives have a fitted effect of over 60% in size
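Luminescence from cellular ATP, measured with CellTiter-Glo, indicates HEK 293 viability. Cells plated at 250 cells/well are treated with compound for 48 or 72 hr at 37 degree Celsius before reagent addition.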
Numbers stand for hits; 0 = inactive; ? = inconclusive; - = not tested or not shown; [ ] = dose if it differs, or a comment. Unless noted, calls follow the shape of the dose curve; as a rule, active = well fitted curve in the direction sought with a large enough effect; inconclusive = small, poorly fitted or top-dose-only effect, or another doubt; inactive = no such curve, though single readings can be large; an effect the other way counts as inactive or inconclusive.

SMILES	FLuc inh	SNCA viab count	SNCA expr inh	3T3 cytotox	hNpr1 antagonist	HEK293 tox
COC1CN(c2cccc(F)c2)C12CCN(C(=O)c1ccco1)CC2 (configuration not stated)	0	0	0	0	0	0
COc1ccc(Cc2nc3nccc(-c4ccc(OC)c(OC)c4)n3n2)cc1	0	0	0	14.1µM	0	?
O=C(c1cc(F)ccc1Cl)N1CCC(n2cc(-c3nc(-c4ccccc4)no3)nn2)C1 (configuration not stated)	?	0	0	?	13µM	?
CCc1ccc(CN2CCC3(CC2)CN(C(C)=O)CC3COC)cc1 (configuration not stated)	0	0	0	0	0	0
COc1ccccc1-c1cccc(C(=O)N2CCC[C@H]2C(=O)NCc2cccc(C(F)(F)F)c2)c1	-	0[12.5 µM]	0	?	-	?
Cc1ccc(CNC(=O)c2ccc3c(c2)CN(Cc2ccc(C)o2)CCO3)cc1	-	0	0	?	-	?
CS(=O)(=O)N1CCC(Cc2ccc(C(=O)NCCN3CCOCC3)cc2)CC1	0	0	0	0	0	0
Cc1nc2c(OCC(=O)c3ccccc3)cccn2c(=O)c1-c1cc(C)n(-c2ccccc2)n1	40µM	0	0	0	0	?
CCc1cccc2c(C(CC(=O)N3CCCC3)c3ccc(Cl)c(Cl)c3)c[nH]c12 (configuration not stated)	0	0	0	?	0	39.8µM
COc1ccc(Nc2cc3c(cn2)CN(Cc2ccncc2)CCN3)cn1	0	0	0	0	0	?
COc1ccc(CN(C)CC2CCN(CCc3ccc(F)cc3)CC2)cc1Cn1cccn1	0	0	?	39.8µM	0	28.2µM
CC(=O)c1cccc(NC(=O)Cn2c(-c3ccc(F)cc3)nc(C)cc2=O)c1	0	?	?	0	0	44.7µM
COCc1ccccc1-c1cn(C)c(=O)n2cc(COc3ccc(Cl)cc3)nc12	0	?	0	?	?	?
CC(C)C[C@@H]1N[C@H](C(=O)NCc2ccc(F)cc2)Cc2c[nH]c3cccc1c23	0	?	?	40µM	0	28µM
COc1ncccc1-c1cnc2n[nH]c(-c3ccccc3C)c2n1	0	0	?	?	0	?
CN(C)C(=O)N1CCC(c2nn(-c3ccccn3)c(=O)[nH]2)CC1	-	0	0	0	-	0
COc1ccc(-c2cnc(Nc3cccnc3)c3c2CCO3)cn1	?	?	0	?	0	71µM
COc1ccccc1C(=O)N1Cc2c(C(=O)NC3CC3)nn(C)c2C1	-	0	0	0	-	0
Cc1noc(C)c1C(=O)N1CCC([C@H]2[C@@H](Oc3ccccc3)CN2C(C)C)CC1	-	?	0	0	-	0
Cc1cc(Cl)ccc1NC(=O)N1CCC(Oc2ncccc2C(=O)N2CCOCC2)C1 (configuration not stated)	0	0	0	0	0	0
Cc1ccc(Nc2ccnc(N3CCC(C(=O)NC(C)C)CC3)n2)cc1	-	0[12.5 µM]	0	?	-	?
O=C(c1ccc(F)cc1)N1CCCC2(CNc3ccccc3[S+](=O)([O-])N2)C1 (configuration not stated)	0	0	0	0	0	0
CCCCN(C)C(=O)CN1C(=O)NC2(CCC(C)CC2)C1=O (configuration not stated)	0	0	0	0	0	0
Cc1c(-c2ccc(F)cc2)[nH]c2ccc(CNCc3cnn(C)c3)cc12	?	0	0	40µM	0	40µM
CC(C)c1nnc(NC(=O)c2nc(S(=O)(=O)Cc3ccccc3)ncc2Cl)s1	-	22µM	?	-	-	-
SMILES	FLuc inh	SNCA viab count	SNCA expr inh	3T3 cytotox	hNpr1 antagonist	HEK293 tox
CCc1cccc2c(C(CC(=O)NCC(C)C)c3cccc([N+](=O)[O-])c3)c[nH]c12 (configuration not stated)	0	0	0	35.5µM	0	?
O=C1CCN(C(=O)c2ccco2)CCCCCCN1	0	0	0	0	0	0
CC(=O)N1CCC2(CC1)CC(c1cccc(C(F)(F)F)c1)=NO2	-	-	-	0	-	0
O=C(Nc1ccc2c(c1)OCCO2)C1CCN(C(=O)N2CC3CC(C2)[C@H]2CCCC(=O)N2C3)CC1 (some centres not stated)	20µM	0	0	0	0	0
Cc1cccc(C(=O)N2CCCCCC2c2nnc(-c3ccccc3)o2)c1 (configuration not stated)	0	0	0	?	0	?
CN(C)c1ccc(CN2CC[C@H](c3nc4c(C(N)=O)cccc4[nH]3)C2)cc1	0	0	0	100µM	?	71µM
Oc1ccccc1CN1CCNc2cnc(OCc3cccnc3)cc2C1	0	0	0	0	?	100µM
Cc1ccc(CS(=O)(=O)c2ncc(Cl)c(C(=O)Nc3nc4ccc(C)cc4s3)n2)cc1	-	0	0	-	-	-
O=[S+]([O-])(Nc1cccnc1)c1ccc2c(c1)OCCN(Cc1cncc(F)c1)C2	0	0	0	45µM	0	0
Cc1noc(-c2ccc(-c3noc(-c4ccccc4)n3)cc2)n1	-	0	0	-	-	-
COCCNC(=O)CN1C(=O)NC(c2ccccc2OC)C2=C1COC2=O (configuration not stated)	0	0	0	0	0	0
Cc1nn2c(c1-c1ccccc1OCc1ccccc1)N(Cc1cccnc1)CCC2	0	0	0	?	0	63µM
O=C(NCCc1ccccc1)N1CCN(C(=O)N2CC3CC(C2)[C@H]2CCCC(=O)N2C3)CC1 (some centres not stated)	0	0	0	0	0	0
COc1cccc(-c2ccc(CN3CCCC(NC(=O)Cc4ccc(F)cc4)C3)cc2)c1 (configuration not stated)	-	-	-	?	-	31.6µM
N#Cc1cccc(NC(=O)O[C@@H]2CO[C@H]3[C@@H]2OC[C@@H]3n2nnnc2SC2CCCC2)c1	0	0	0	0	0	0
COc1ccccc1Nc1ccnc(N2CCCC(C(=O)NC3CCCC3)C2)n1 (configuration not stated)	-	0[12.5 µM]	0	35µM	-	?
N#Cc1cccc(-c2c(C(=O)NCc3cccc(C(F)(F)F)c3)nc3sccn23)c1	-	0	?	?	-	35.5µM
CCc1nc(NC(CCn2cncn2)c2ccccc2)c2cnn(C)c2n1 (configuration not stated)	0	0	0	0	0	0

Screens deposited in PubChem BioAssay by National Center for Advancing Translational Sciences (NCATS).
